# Measured values reported in PubChem BioAssay (NCI).
# Compounds without any hit were thinned out: in the full panel of roughly 83,000, 20% have a hit.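 Testing used 96-well plates and a 48-hour single-concentration exposure. Example: -40 means 40% of the starting cells died.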 Active and inactive are the calls of the source. Rule for the calls: active = growth percent below 10; inactive = the rest.
# Tested on: NCI-H522 lung
# Assay: NCI-60 one-dose screen, 48 h (100 = growth as untreated, 0 = no growth, -100 = all killed)
# Settings: 10 µM unless noted
row,Structure (SMILES),growth
1,Nc1nc(NC(=O)Nc2ccc(C(=O)O)cc2)nn1-c1ccc(S(N)(=O)=O)cc1,97.7% (inactive)
2,O=C(CCCCCCN1CC(=O)N2[C@H](c3ccc(Cl)cc3)c3[nH]c4ccccc4c3C[C@@H]2C1=O)NO,32.8% (inactive)
3,CC(=O)OC[C@]12CC[C@@H]([C@@H](C)c3nnc(-c4ccncc4)o3)[C@@H]1[C@H]1CC[C@@H]3[C@@]4(C)CC[C@H](OC(C)=O)C(C)(C)[C@@H]4CC[C@@]3(C)[C@]1(C)CC2,76.2% (inactive)
4,Cc1ccc(C(=O)Nc2cccc(C#Cc3cccc4[nH]nc(N)c34)c2)cc1C(F)(F)F,60.2% (inactive)
5,CCCCNC(=O)Oc1ccc(/C(=C(/C)Cc2ccc(OC)cc2)c2ccc(OCCN3CCCCCC3)cc2)cc1,68.5% (inactive)
6,Cc1ccc2nc(/C(C#N)=C(/CCCO)NC(Cc3ccccc3)C(=O)OCc3ccccc3)[nH]c(=O)c2c1 (stereo not given),112% (inactive)
7,O=C1/C(=C2\SC(=S)N(C3CC3)C2=O)SC(=S)N1C1CC1,91.9% (inactive)
8,CC1=CC(c2ccco2)=C2C(N)=NNC2N1 (stereo not given),95.2% (inactive)
9,Nc1nc2c(c3ncccc13)C(c1cccc(Cl)c1)Cc1ncccc1-2 (stereo not given),-14.5% (active)
10,O=C(O)c1ccc(-c2ccc(/C=N/Nc3nc(Nc4ccccc4)nc(N4CCCCC4)n3)o2)cc1,43% (inactive)
11,COC(=O)c1c2c(c(C)[n+]([O-])c1C)C(=O)C(NCc1cccc(Cl)c1)=CC2=O,-10.4% (active)
12,Fc1ccc(Cn2cc(CSc3nc4ccccc4o3)nn2)cc1,83.4% (inactive)
13,CC1CCN(C(=O)CCCl)c2ccccc21 (stereo not given),84.9% (inactive)
14,CC1CCN(C(=S)SCC(=O)NC(=O)c2ccccc2)CC1,83.3% (inactive)
15,CCOc1ccc(-n2nc(C(=O)NCc3ccccc3OC)nc2-c2cc(OC)c(OC)c(OC)c2)cc1,35.7% (inactive)
16,COc1ccc(C(=O)N2c3ccccc3Sc3ccccc32)c(C(F)(F)F)c1,2% (active)
17,O=C(N=Nc1c(O)[nH]c2ccccc12)Nc1ccc(F)cc1,78.5% (inactive)
18,O=C(O)c1cn(C2CC2)c2cc(N3CCN(C(=O)Nc4nc(-c5ccc(Br)cc5)cs4)CC3)c(F)cc2c1=O,5.78% (active)
19,CCN1C(=O)N(CC)C2C1NN=c1s/c(=C\c3ccc(C(F)(F)F)cc3)c(=O)n12 (stereo not given),-10.5% (active)
20,Cc1ccc(C(=O)c2ccc(CC(=O)N=Nc3c(O)[nH]c4ccc(Br)cc34)n2C)cc1,84.1% (inactive)
21,Cc1ccc(Cl)cc1NC(=O)c1sc2nc3c(cc2c1N)C(=O)CCC3,22.9% (inactive)
22,Clc1ccc(-c2cc(-c3ccccc3)nc(NCCNc3ccnc4cc(Cl)ccc34)n2)cc1,-35.9% (active)
23,N#C/C(=C\c1cn(Cc2ccccc2)c2ccccc12)C(=O)Nc1ncc(Cc2ccccc2Cl)s1,30.3% (inactive)
24,CC/C=C\C[C@H](O)C/C=C1/C(=O)C=C[C@@H]1C/C=C\CCCC(=O)O,-10.7% (active)
25,C#Cc1cccc(Nc2nc(C)nc3cc(NC(=O)CCl)ccc23)c1,-77.5% (active)
